Test results as given in the supplement of paper PMC7866885, “A novel bicyclic 2,4-diaminopyrimidine inhibitor of Streptococcus suis dihydrofolate reductase” (PeerJ, 2021).
± gives the standard deviation.

system: Streptococcus suis HE06; experiment: percent growth relative to DMSO control; higher = less growth inhibition; settings: 10 µM; incubation time 18 h
Protocol: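 CLSI broth microdilution: 5x10^4 CFU of Streptococcus suis (strain P1/7 or HE06) incubated with 10 µM Pathogen Box compound in cation-adjusted Mueller Hinton broth, 37 °C, 5% CO2, 18 h. Growth read as OD600 and expressed as percent of the DMSO-treated control (100%); mean ± SD of three independent experiments.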

Row | Compound | percent growth
1 | Cc1nn(C(=O)Nc2cccc(C(F)(F)F)c2)c(C)c1Sc1ncccn1 | 25.4 ± 40%
2 | Cc1nc(-c2ccccn2)nc(N2CCC(Cc3ccccc3)C2)c1Cl (stereo unspecified) | 0.933 ± 1.6%
3 | COc1ccc(-c2cnc3ccc(N4CCCC4)nn23)cc1OC | 48.8 ± 40%
4 | Cc1ccc(NC(=O)CC2COc3ccccc3O2)cc1Cl (stereo unspecified) | 96.4 ± 1.4%
5 | COC(=O)Nc1nc2cc(C(=O)c3ccccc3)ccc2[nH]1 | 86 ± 8.2%
6 | Cc1cc(C)nc(-n2nc(C)cc2Nc2ccccc2)n1 | 0.964 ± 1.7%
7 | Cn1c(=O)c2c(S(C)(=O)=O)snc2n(C)c1=O | 40.1 ± 32%
8 | COc1cc(C2=NCCN2)ccc1-n1cc(-c2cccc(C3=NCCN3)c2)nn1 | 99.7 ± 40%
9 | CO[C@@H](C(=O)N1Cc2[nH]nc(NC(=O)c3ccc(N4CCN(C)CC4)cc3)c2C1)c1ccccc1 | 82.9 ± 11%
10 | CC(=O)NC[C@@H]1CN(c2ccc(N3CCOCC3)c(F)c2)C(=O)O1 | 3.9 ± 5.2%
11 | CC(C)C(NC(=O)Cc1cccc2ccccc12)C(=O)Nc1cccc(C#N)c1 (stereo unspecified) | 84.6 ± 21%
12 | O=C([C@@H](c1ccc(Cl)cc1)c1cccnc1)N1CCN(c2ccc(C(F)(F)F)cc2)CC1 | 89 ± 10%
13 | Cc1ccc2oc(-c3cc(NC(=O)Cc4ccccc4)ccc3Cl)nc2c1 | 93.1 ± 13%
14 | CCn1ncc2c(NC3CCOCC3)c(CNC(=O)c3ccnn3C)c(C)nc21 | 109 ± 24%
15 | O=C(Nc1cccnc1)c1c(O)c2cccc3c2n(c1=O)CC3 | 78.3 ± 3.7%
16 | FC(F)(F)c1ccc(N(c2cccnc2)C2CCN(c3ccc(C(F)(F)F)cn3)CC2)cc1 | 67.9 ± 13%
17 | CC(=O)N1CCN(c2ccc(Oc3ccc(Cl)cc3O)cc2)CC1 | 142 ± 58%
18 | Cc1ccc(-c2cc(C(=O)Nc3cccnc3)c3cc(Br)ccc3n2)cc1 | 99.1 ± 11%
19 | Cc1ccccc1C(=O)N1N=C(Nc2ccccc2)SC1(C)C | 104 ± 8.3%
20 | Cc1cc(OCC(=O)Nc2ccc(C(C)C)cc2)n(C)c(=O)c1C#N | 99.6 ± 7.3%
21 | O=C(NCCN1CCCC1)c1cc(NCCCCN2CCC(F)(F)CC2)nc2ccc(Cl)cc12 | 93 ± 6.6%
